Experimental data from PubChem BioAssay.
For some of these results: Potency and affinity values are given separately. Activity calls are given as the source filed them. Unless noted, how the calls were made is not given here.

Experiments:
[1] = antimalarial activity against Dd2 strain (AID 2302;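 active means growth inhibition above 50% at the single 2 µM test dose, taken to imply half-maximal potency below 2 µM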;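 further: 0% = DMSO untreated growth and 100% = chloroquine plus artemisinin killed control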); conditions: P. falciparum Dd2 in RBCs, LDH growth readout, 72 h; at 2 µM; active compounds read high
[2] = human hepatoma cell viability loss – ATP luminescence, cytotoxicity control for P. falciparum antimalarial project, primary screen (AID 2303;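 active means inhibition above 50%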;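 further: 0% = DMSO wells and 100% = digitonin-killed cells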); conditions: HepG2 viability, 24-48 h, at 10 µM, active compounds read high
[3] = molecular target: L-lactate dehydrogenase (Plasmodium falciparum (isolate CDC / Honduras)) (UniProt Q27743); experiment: PfLDH activity inhibition – cell lysate, 3D7 strain, counter-screen for P. falciparum growth inhibition project (AID 2304);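 further: 0% = vehicle and 100% = reference inhibitor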; conditions: P. falciparum 3D7 crude extract, LDH APAD/NBT absorbance; at 2 µM; active compounds read high
Chain of L-lactate dehydrogenase (Plasmodium falciparum (isolate CDC / Honduras)) (Q27743 whole entry, looked up): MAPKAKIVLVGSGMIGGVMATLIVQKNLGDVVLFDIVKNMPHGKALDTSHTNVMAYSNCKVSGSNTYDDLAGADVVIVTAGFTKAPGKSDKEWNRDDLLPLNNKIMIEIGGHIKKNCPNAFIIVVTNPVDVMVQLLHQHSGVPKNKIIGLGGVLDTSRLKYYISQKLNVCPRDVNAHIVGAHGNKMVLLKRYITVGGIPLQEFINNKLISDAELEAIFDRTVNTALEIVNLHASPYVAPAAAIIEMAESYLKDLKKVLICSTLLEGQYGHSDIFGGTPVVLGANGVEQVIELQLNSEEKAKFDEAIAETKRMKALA

[4] = inhibition of 3D7 malaria parasite growth – strain 3D7 (AID 2306);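 further: 0% = DMSO wells and 100% = chloroquine plus artemisinin control wells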; conditions: P. falciparum 3D7 erythrocytic growth, LDH absorbance, 72 h; at 2 µM; active compounds read high
[5] = molecular target: Calcium-dependent protein kinase 1 (Plasmodium falciparum (isolate 3D7)) (UniProt P62344); experiment: PfCDPK1 kinase inhibitors, biochemical, TCAMS library (AID 1159585; cut-off not given, nearly all actives have IC50 up to about 0.98 µM;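 further: inhibitors leave more ATP so luminescence rises with inhibition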); conditions: recombinant PfCDPK1, Kinase-Glo ATP depletion luminescence
Chain of Calcium-dependent protein kinase 1 (Plasmodium falciparum (isolate 3D7)) (P62344 whole entry, looked up): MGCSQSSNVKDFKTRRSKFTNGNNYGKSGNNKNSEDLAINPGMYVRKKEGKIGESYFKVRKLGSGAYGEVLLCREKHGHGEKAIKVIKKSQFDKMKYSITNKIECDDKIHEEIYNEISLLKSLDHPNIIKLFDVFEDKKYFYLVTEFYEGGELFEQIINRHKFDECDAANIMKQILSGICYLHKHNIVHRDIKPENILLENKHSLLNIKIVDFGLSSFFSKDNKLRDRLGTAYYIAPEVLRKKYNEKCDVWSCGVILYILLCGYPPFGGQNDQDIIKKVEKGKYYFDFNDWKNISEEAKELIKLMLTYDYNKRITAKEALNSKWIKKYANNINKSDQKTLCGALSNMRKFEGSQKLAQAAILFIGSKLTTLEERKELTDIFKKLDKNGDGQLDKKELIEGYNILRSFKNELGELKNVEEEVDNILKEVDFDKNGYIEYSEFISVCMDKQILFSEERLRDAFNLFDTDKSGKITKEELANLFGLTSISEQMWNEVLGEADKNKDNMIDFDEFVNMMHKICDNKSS

[6] = molecular target: Plasmodium falciparum protein kinase 6 (PK6, PF3D7_1337100) (UniProt Q8IDW1); experiment: PfPK6 kinase inhibitors, biochemical, TCAMS library (AID 1159586); conditions: recombinant PfPK6, Kinase-Glo ATP depletion luminescence
Chain of Plasmodium falciparum protein kinase 6 (PK6, PF3D7_1337100) (Q8IDW1 1-305): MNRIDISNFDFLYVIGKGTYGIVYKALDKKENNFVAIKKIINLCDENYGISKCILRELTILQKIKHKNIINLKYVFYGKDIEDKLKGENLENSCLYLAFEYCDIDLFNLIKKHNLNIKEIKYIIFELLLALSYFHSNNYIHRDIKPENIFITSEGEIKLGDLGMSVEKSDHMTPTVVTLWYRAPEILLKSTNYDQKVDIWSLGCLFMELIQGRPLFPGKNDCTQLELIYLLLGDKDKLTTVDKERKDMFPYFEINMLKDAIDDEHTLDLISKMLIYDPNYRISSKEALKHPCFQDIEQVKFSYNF

[7] = molecular target: Protein kinase 7 (PK7), Plasmodium falciparum 3D7 (PF3D7_0213400) (UniProt Q7YTF7); experiment: inhibition of Plasmodium PK7 catalytic activity – biochemical, TCAMS antimalarial set, Kinase-Glo luminescence (AID 1159587); conditions: recombinant PfPK7, Kinase-Glo ATP depletion luminescence
Chain of Protein kinase 7 (PK7), Plasmodium falciparum 3D7 (PF3D7_0213400) (Q7YTF7 1-343): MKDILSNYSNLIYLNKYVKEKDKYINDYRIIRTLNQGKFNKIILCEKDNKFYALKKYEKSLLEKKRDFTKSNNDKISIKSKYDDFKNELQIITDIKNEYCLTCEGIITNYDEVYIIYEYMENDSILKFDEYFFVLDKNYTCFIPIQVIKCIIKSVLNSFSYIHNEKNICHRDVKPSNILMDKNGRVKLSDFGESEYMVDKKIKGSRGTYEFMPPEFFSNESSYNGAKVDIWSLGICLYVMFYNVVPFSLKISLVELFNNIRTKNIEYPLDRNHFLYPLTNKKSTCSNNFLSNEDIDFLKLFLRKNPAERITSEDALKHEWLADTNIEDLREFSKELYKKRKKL

[8] = molecular target: Calcium-dependent protein kinase 4 (Plasmodium falciparum (isolate 3D7)) (UniProt Q8IBS5); experiment: PfCDPK4 kinase inhibitors, biochemical, TCAMS library (AID 1159588; cut-off not given, nearly all actives have IC50 up to about 0.91 µM); conditions: recombinant PfCDPK4, Kinase-Glo ATP depletion luminescence
Chain of Calcium-dependent protein kinase 4 (Plasmodium falciparum (isolate 3D7)) (Q8IBS5 whole entry, looked up): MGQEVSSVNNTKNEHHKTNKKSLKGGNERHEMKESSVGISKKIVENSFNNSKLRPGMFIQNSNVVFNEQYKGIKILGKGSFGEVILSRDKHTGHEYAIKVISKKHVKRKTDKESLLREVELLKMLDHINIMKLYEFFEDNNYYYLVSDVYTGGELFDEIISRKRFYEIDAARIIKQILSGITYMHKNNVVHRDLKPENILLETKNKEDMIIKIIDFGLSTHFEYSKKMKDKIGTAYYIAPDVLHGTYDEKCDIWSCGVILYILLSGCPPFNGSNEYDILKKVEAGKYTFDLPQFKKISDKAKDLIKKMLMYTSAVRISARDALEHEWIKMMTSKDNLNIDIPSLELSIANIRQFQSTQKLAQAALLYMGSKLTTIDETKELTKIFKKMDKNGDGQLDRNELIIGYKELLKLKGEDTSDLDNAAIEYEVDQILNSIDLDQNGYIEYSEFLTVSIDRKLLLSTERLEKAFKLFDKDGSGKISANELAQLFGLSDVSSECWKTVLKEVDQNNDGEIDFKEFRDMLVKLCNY

CC1(CCN2CCC(c3c[nH]c4cnccc34)CC2)CCCc2c(Br)cccc2C1=O (stereo not drawn)
inactive: inhibition [2] 14% | inhibition [3] 3% | outcome [5] | outcome [6] | outcome [7] | outcome [8]
active: growth inhibition [1] 66% | growth inhibition [4] 101%

O=C(N[C@@H](CC1CCCCC1)C(=O)NCCN1CCCCC1)c1ccc(O)c(-c2ccc(Cl)c(Cl)c2)c1
inactive: inhibition [2] 14% | inhibition [3] -6% | outcome [5] | outcome [6] | outcome [7] | outcome [8]
active: growth inhibition [1] 99% | growth inhibition [4] 97%

CNC(=O)c1cnc(Nc2ccc(OCC(O)CN(C)C)cc2)nc1Nc1cccc(OC)c1 (stereo not drawn)
inactive: inhibition [2] 31% | inhibition [3] 1% | outcome [5] | outcome [6] | outcome [7] | outcome [8]
active: growth inhibition [1] 97% | growth inhibition [4] 103%

c1ccc(Oc2ccc(Nc3ccnc4cc(-c5ccc(CN6CCCCC6)o5)ccc34)cc2)nc1
active: growth inhibition [1] 100% | growth inhibition [4] 101%
inactive: inhibition [2] 18% | inhibition [3] -4% | outcome [5] | outcome [6] | outcome [7] | outcome [8]

O=C(c1ccc(Cl)cc1Cl)N1CCCC(C(F)(F)F)C1 (stereo not drawn)
inactive: growth inhibition [1] 47% | inhibition [2] 6% | inhibition [3] 3% | outcome [5] | outcome [6] | outcome [7] | outcome [8]
active: growth inhibition [4] 95%

COc1ccc(N(c2nc(-c3cc(Cl)ccc3Cl)cs2)C2CCNC2)cc1 (stereo not drawn)
active: growth inhibition [4] 95%
inactive: growth inhibition [1] 9% | inhibition [2] 21% | inhibition [3] 3% | outcome [5] | outcome [6] | outcome [7] | outcome [8]

CCn1ncc(Cl)c1CN(C)S(=O)(=O)c1ccc2ccccc2c1
inactive: inhibition [2] 16% | inhibition [3] -2% | outcome [5] | outcome [6] | outcome [7] | outcome [8]
active: growth inhibition [1] 91% | growth inhibition [4] 101%

COC(=O)c1ccc2nc(-c3cc(OC)c(O)c(C(=O)NC4CCN(Cc5ccccc5)CC4)c3)[nH]c2c1
active: growth inhibition [4] 85%
inactive: growth inhibition [1] -2% | inhibition [2] 8% | inhibition [3] 0% | outcome [5] | outcome [6] | outcome [7] | outcome [8]

Cc1cc(N[C@@H](Cc2ccccc2)C(=O)NC2CCCC2)nc(Nc2ccccc2)n1
inactive: inhibition [2] 3% | inhibition [3] 0% | outcome [5] | outcome [6] | outcome [7] | outcome [8]
active: growth inhibition [1] 82% | growth inhibition [4] 100%

CCO[C@H]1CN[C@H](C#Cc2cc3c(Nc4ccc(OCc5cccc(F)c5)c(Cl)c4)ncnc3s2)C1
active: growth inhibition [4] 100%
inactive: growth inhibition [1] 37% | inhibition [2] 8% | inhibition [3] 2% | outcome [5] | outcome [6] | outcome [7] | outcome [8]

FC(F)(F)c1ccc2nc(-c3cccc(-c4ccc(CNCc5ccccc5)cc4)c3)[nH]c2c1
active: growth inhibition [1] 99% | growth inhibition [4] 101%
inactive: inhibition [2] 25% | inhibition [3] -4% | outcome [5] | outcome [6] | outcome [7] | outcome [8]

COc1cc(F)c2ncc(F)c([C@@H](O)CN3CCC(NCc4cc5c(cn4)OCCO5)CC3)c2c1
active: growth inhibition [1] 88% | growth inhibition [4] 101%
inactive: inhibition [2] 1% | inhibition [3] -1% | outcome [5] | outcome [6] | outcome [7] | outcome [8]

CC(CCON1C(N)=NC(N)=NC1(C)C)c1ccc(Cl)cc1 (stereo not drawn)
inactive: inhibition [3] -5% | outcome [5] | outcome [6] | outcome [7] | outcome [8]
active: growth inhibition [1] 97% | inhibition [2] 64% | growth inhibition [4] 93%

CC1(C)N=C(N)N=C(N)N1OCCCOc1ccccc1Cl
active: growth inhibition [1] 94% | inhibition [2] 64% | growth inhibition [4] 96%
inactive: inhibition [3] 1% | outcome [5] | outcome [6] | outcome [7] | outcome [8]

COc1cccc(-c2cc(C(=O)NC3CCC(N4CCC(c5ccccc5C)CC4)CC3)[nH]n2)c1 (stereo not drawn)
active: growth inhibition [1] 58% | inhibition [2] 60% | growth inhibition [4] 99%
inactive: inhibition [3] -2% | outcome [5] | outcome [6] | outcome [7] | outcome [8]

COc1cc(NC(=O)CCCN2CCN(c3cccc(Cl)c3Cl)CC2)ccc1N1CCN(C(C)C)CC1
inactive: inhibition [2] 31% | inhibition [3] 4% | outcome [5] | outcome [6] | outcome [7] | outcome [8]
active: growth inhibition [1] 59% | growth inhibition [4] 99%

COc1ccc(-c2ccc(NC(=O)c3ccc(Cl)cc3)cc2)cc1CN1CCCN(C)CC1
inactive: inhibition [2] 27% | inhibition [3] 2% | outcome [5] | outcome [6] | outcome [7] | outcome [8]
active: growth inhibition [1] 61% | growth inhibition [4] 93%

CCOc1c(CNCCCNc2cc(=O)c3ccccc3[nH]2)cc(I)cc1OC
active: growth inhibition [4] 91%
inactive: growth inhibition [1] 6% | inhibition [2] -4% | inhibition [3] 2% | outcome [5] | outcome [6] | outcome [7] | outcome [8]

COc1ccc2nccc(N3CCN(CCNCc4ccc5c(n4)NC(=O)CS5)CC3)c2c1
active: growth inhibition [4] 97%
inactive: growth inhibition [1] 23% | inhibition [2] 18% | inhibition [3] -2% | outcome [5] | outcome [6] | outcome [7] | outcome [8]

COc1ccccc1N1CCN(CCCCNC(=O)c2ccc(NC(=O)c3ccc(C(F)(F)F)cc3)cc2)CC1
inactive: growth inhibition [1] 37% | inhibition [2] 25% | inhibition [3] 0% | outcome [5] | outcome [6] | outcome [7] | outcome [8]
active: growth inhibition [4] 100%

O=S(=O)(Nc1cccc(CCN2CCCCC2CCN2CCCC2)c1)c1cccc2ccccc12 (stereo not drawn)
inactive: growth inhibition [1] 6% | inhibition [2] 23% | inhibition [3] 3% | outcome [5] | outcome [6] | outcome [7] | outcome [8]
active: growth inhibition [4] 97%

Cc1cnc(C(=O)Nc2ccc(-c3cccc(-c4nc5ccccc5[nH]4)c3)cc2)cn1
inactive: growth inhibition [1] 8% | inhibition [3] -3% | outcome [5] | outcome [6] | outcome [7] | outcome [8]
active: inhibition [2] 77% | growth inhibition [4] 93%

COc1ccc(CNCc2ccccc2)cc1-c1cccc(S(=O)(=O)NCCN2CCCC2)c1
active: growth inhibition [4] 98%
inactive: growth inhibition [1] 36% | inhibition [2] 37% | inhibition [3] -8% | outcome [5] | outcome [6] | outcome [7] | outcome [8]

O=C(NCCNc1ccnc2cc(Cl)ccc12)c1ccccc1F
inactive: inhibition [2] 30% | inhibition [3] 0% | outcome [5] | outcome [6] | outcome [7] | outcome [8]
active: growth inhibition [1] 98% | growth inhibition [4] 99%

CC(CN(C)C)C(=O)Nc1ccc(-c2csc(-c3nc4ccccc4[nH]3)c2)cc1 (stereo not drawn)
active: growth inhibition [4] 84%
inactive: growth inhibition [1] 19% | inhibition [2] 28% | inhibition [3] -4% | outcome [5] | outcome [6] | outcome [7] | outcome [8]

COc1ccc(-c2cc(NCc3ccc(-n4ccnc4)cc3)nc(Nc3ccccc3)n2)cc1
inactive: inhibition [2] 8% | inhibition [3] 0% | outcome [5] | outcome [6] | outcome [7] | outcome [8]
active: growth inhibition [1] 79% | growth inhibition [4] 101%

Cc1cccc(OCC(=O)Nc2cccc(NC(=O)COc3cccc(C)c3)n2)c1
inactive: growth inhibition [1] 30% | inhibition [2] -3% | inhibition [3] 0% | outcome [5] | outcome [6] | outcome [7] | outcome [8]
active: growth inhibition [4] 98%

Cc1[nH]c(C)c(-c2ccc(-c3cccc(C(F)(F)F)c3)nc2)c(=O)c1Br
inactive: inhibition [2] 28% | inhibition [3] -4% | outcome [5] | outcome [6] | outcome [7] | outcome [8]
active: growth inhibition [1] 96% | growth inhibition [4] 97%

C[C@@H](CC1CCCCC1)OC(=O)N[C@H]1CCN(C#N)C1
active: growth inhibition [1] 83% | growth inhibition [4] 95%
inactive: inhibition [2] 7% | inhibition [3] 1% | outcome [5] | outcome [6] | outcome [7] | outcome [8]

O=C(Nc1cccc(-c2cccc(-c3nc4ccc(F)cc4[nH]3)c2)c1)c1ccncc1
inactive: growth inhibition [1] 24% | inhibition [2] 28% | inhibition [3] -3% | outcome [5] | outcome [6] | outcome [7] | outcome [8]
active: growth inhibition [4] 92%

Cc1[nH]nc2cc(Nc3nccc(Nc4ccc(Oc5ccccc5)cc4)n3)ccc12
inactive: inhibition [2] 8% | inhibition [3] -7% | outcome [5] | outcome [6] | outcome [7] | outcome [8]
active: growth inhibition [1] 98% | growth inhibition [4] 101%

CC(C)(C)c1ccccc1OCCCON1C(N)=NC(N)=NC1(C)C
inactive: inhibition [3] 5% | outcome [5] | outcome [6] | outcome [7] | outcome [8]
active: growth inhibition [1] 98% | inhibition [2] 63% | growth inhibition [4] 95%

Cn1cncc1C(=O)Nc1cccc(-c2cccc(-c3nc4ccccc4[nH]3)c2)c1
inactive: growth inhibition [1] 35% | inhibition [2] 9% | inhibition [3] 3% | outcome [5] | outcome [6] | outcome [7] | outcome [8]
active: growth inhibition [4] 102%

CN1CCN(c2ccnc3ccc(NC(=O)Cc4ccc(Br)c5ccccc45)cc23)CC1
inactive: inhibition [2] 8% | inhibition [3] -3% | outcome [5] | outcome [6] | outcome [7] | outcome [8]
active: growth inhibition [1] 99% | growth inhibition [4] 96%

O=C1SC(=Cc2ccc(O)c(O)c2)C(=O)N1c1ccccc1
active: growth inhibition [4] 91%
inactive: growth inhibition [1] 17% | inhibition [2] 12% | inhibition [3] -5% | outcome [5] | outcome [6] | outcome [7] | outcome [8]

Fc1ccc2c(NN=Cc3ccccc3)ccnc2c1
inactive: inhibition [2] 1% | inhibition [3] 2% | outcome [5] | outcome [6] | outcome [7] | outcome [8]
active: growth inhibition [1] 99% | growth inhibition [4] 100%

Cc1nc(N)nc(N)c1C#CC1CCCC1
active: inhibition [2] 68% | growth inhibition [4] 96%
inactive: growth inhibition [1] 2% | inhibition [3] 4% | outcome [5] | outcome [6] | outcome [7] | outcome [8]

OCCCCCCNc1ccnc2[nH]c3ccc(I)cc3c12
inactive: inhibition [2] 27% | inhibition [3] -4% | outcome [5] | outcome [6] | outcome [7] | outcome [8]
active: growth inhibition [1] 61% | growth inhibition [4] 100%

Fc1ccc2nc(-c3cccc(-c4ccc(CN5CCCCC5)cc4)c3)[nH]c2c1
inactive: inhibition [2] 46% | inhibition [3] -2% | outcome [5] | outcome [6] | outcome [7] | outcome [8]
active: growth inhibition [1] 97% | growth inhibition [4] 99%

CC(C)(C)c1cc([N+](=O)[O-])cc(C(=O)Nc2ccccc2C(F)(F)F)c1O
inactive: inhibition [3] 5% | outcome [5] | outcome [6] | outcome [7] | outcome [8]
active: growth inhibition [1] 99% | inhibition [2] 74% | growth inhibition [4] 96%

Cc1ccc2nc(Cl)c3cc(C(=O)NCCCN4CCCC4)sc3c2c1
active: growth inhibition [4] 89%
inactive: growth inhibition [1] 40% | inhibition [2] 26% | inhibition [3] 0% | outcome [5] | outcome [6] | outcome [7] | outcome [8]
